Compound activity from PubChem.
NPC1 promoter act: NPC1 promoter activation; Huh7 NPC1 promoter luciferase reporter, 24 h; Potency, µM (highest dose often 9.22 µM), most hits filed as activators; 2.4% of 320,000 active; AID 485313; further: nearly all actives have a fitted effect of over 60% in size
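Luciferase expression driven by the NPC1 promoter was measured in stably transfected Huh7 cells after a 24 h compound incubation, using a luciferase reagent and a luminescence read.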
ELG1 genotoxic: inducers of genotoxicity in HEK293T ELG1-luciferase cells; Potency, µM (series often up to 46 µM), actives largely listed as activators; 1.3% of 330,000 active; HEK293T ELG1-luciferase reporter, luminescence, 16 h; further: nearly all actives have a fitted effect of over 60% in size
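16 hr compound incubation (37 °C, 5% CO2) of HEK293T cells carrying luciferase-tagged ELG1; luciferase then measured by ONE-Glo luminescence after 30 min at RT.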
Rab9 prom act: activates the Rab9 promoter; Huh7 Rab9 promoter-luciferase reporter, luminescence, 24 h; Potency, µM (doses to about 9.22 µM), hits mostly activators; 2.8% of 320,000 active; AID 485297; further: nearly all actives have a fitted effect of over 60% in size
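Rab9 promoter-driven luciferase in stably transfected Huh7 cells; 1500 cells/well rested 2 h, exposed to compound in DMSO for 24 h at 37 °C, 5% CO2. Luminescence read 10 min after adding luciferase reagent at ambient temperature.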
SMN2 splice enh: enhancers of SMN2 splice variant expression | 2.8% of 210,000 active | Potency, µM (doses to about 46.1 µM), usual class: activators | HEK293 SMN2-luciferase splicing reporter, luminescence, 30-36 h; further: nearly all actives have a fitted effect of over 55% in size
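qHTS luciferase splicing reporter: luminescence rises when SMN2 exon 7 is included in transfected HEK293 cells. Compound exposure lasted 30-36 h at 37C, with 4.5 mM final sodium butyrate as control, followed by a ONE-Glo read.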
FLuc modulator: inhibits or activates purified firefly luciferase, miR-21 counter-screen | Potency, µM (highest dose often 57.5 µM), most hits filed as inhibitors | P08659 | 6.9% of 360,000 active | purified FLuc, Km substrates, luminescence inhibition | AID 588342; further: nearly all actives have a fitted effect of over 55% in size
Target sequence (P08659 whole entry, looked up): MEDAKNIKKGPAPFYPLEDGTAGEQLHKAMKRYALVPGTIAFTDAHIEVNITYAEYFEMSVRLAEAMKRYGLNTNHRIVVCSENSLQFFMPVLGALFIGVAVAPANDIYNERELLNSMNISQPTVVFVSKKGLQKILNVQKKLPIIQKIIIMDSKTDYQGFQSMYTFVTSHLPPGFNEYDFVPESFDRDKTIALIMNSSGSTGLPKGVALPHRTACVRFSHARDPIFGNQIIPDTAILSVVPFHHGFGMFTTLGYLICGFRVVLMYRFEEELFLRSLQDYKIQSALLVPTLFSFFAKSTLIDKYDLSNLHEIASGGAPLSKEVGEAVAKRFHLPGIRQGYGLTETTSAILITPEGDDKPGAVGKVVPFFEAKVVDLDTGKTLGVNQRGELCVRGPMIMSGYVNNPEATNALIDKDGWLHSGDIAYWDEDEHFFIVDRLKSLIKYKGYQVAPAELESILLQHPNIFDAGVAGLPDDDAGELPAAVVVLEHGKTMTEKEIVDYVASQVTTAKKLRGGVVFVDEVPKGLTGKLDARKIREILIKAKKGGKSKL
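Purified P. pyralis luciferase (10nM final) with 10uM D-luciferin and 10uM ATP (Km levels) in 50mM Tris acetate pH 7.5, 10mM Mg acetate, 0.01% Tween-20, 0.05% BSA; qHTS 6-point titration, ~60 µM downward; luminescence read.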
Hits are given with their value; [ ] = remark or other dose. Rows were chosen to be rich in hits. Some 7.4% of all compounds tested hit in one or more screens of this group. The call rests on the fitted dose curve; in most records, active means well fitted curve in the direction sought with a large enough effect; inconclusive means small, poorly fitted or top-dose-only effect, or another doubt; inactive means no such curve, though single readings can be large; an effect the other way counts as inactive or inconclusive.

CC(C)(C)c1cc(NCc2ccccn2)n2ncc(-c3ccccc3)c2n1 was read as NPC1 promoter act inactive, ELG1 genotoxic inactive, Rab9 prom act inactive and FLuc modulator 16.9µM.
Screening CCOc1ccc(/C=C2\SC(=S)N(CCC(=O)N(CCO)c3ccccc3)C2=O)cc1 returned NPC1 promoter act inactive, ELG1 genotoxic inactive, Rab9 prom act inactive and FLuc modulator 9.5µM.
For CCN(CC)CCCC(C)n1c(-c2ccccc2)nc2c(NC3CCCCC3)nc(C)nc21 (stereo unspecified) the results were SMN2 splice enh inactive.
For Cc1cccc(C)c1NC(=O)c1cnn(-c2ccccc2)c1C the results were NPC1 promoter act inactive, ELG1 genotoxic inactive, Rab9 prom act inactive and FLuc modulator inactive.
CS(=O)(=O)N1CCC2(CCN(Cc3ccncc3)CC2)CC1 was read as SMN2 splice enh inactive.
`Cc1c(C)n(C)c2ccc(C(=O)NCCc3ccc(Cl)cc3)cc12` gave FLuc modulator inactive.
Screening CCOc1ccc2nc(N3CCCC(C(=O)NCC4CCCO4)C3)sc2c1 (stereo unspecified) returned NPC1 promoter act inconclusive, ELG1 genotoxic inactive, Rab9 prom act inconclusive and FLuc modulator 4.8µM.
For Cc1ccccc1C1C(=O)c2ccccc2C1=O the results were NPC1 promoter act inactive, ELG1 genotoxic inactive, Rab9 prom act inactive and FLuc modulator inactive.
`O=C(N/N=C/c1ccc2c(c1)OCO2)c1ccc(Cl)cc1Cl` gave NPC1 promoter act inactive, ELG1 genotoxic inactive, Rab9 prom act inactive and FLuc modulator inconclusive.
For CN(C)c1ccc(NC(=O)c2ccc(N3CCOCC3)nc2)cc1 the results were NPC1 promoter act inactive, ELG1 genotoxic inactive, Rab9 prom act inactive and FLuc modulator 15µM.
For CCOC(=O)CNc1c(-c2ccc(OC)cc2)nc2ccc(Cl)cn12 the results were NPC1 promoter act inactive, ELG1 genotoxic inconclusive, Rab9 prom act inactive, SMN2 splice enh inconclusive and FLuc modulator 8.5µM.
Screening COCCn1c(C)cc(C(=O)COC(=O)c2ccc3ncsc3c2)c1C returned NPC1 promoter act 2.82µM, ELG1 genotoxic inconclusive, Rab9 prom act 2.82µM, SMN2 splice enh inactive and FLuc modulator 6.75µM.
For Cc1ccc(NC(=O)C2CCCN(S(=O)(=O)c3cccc4cccnc34)C2)c(C)c1 (stereo unspecified) the results were SMN2 splice enh inactive and FLuc modulator inactive.
Cc1ccc(NC(=O)Cc2ccc(-n3c(C)nc4cccnc43)cc2)cc1C was read as FLuc modulator inactive.
Screening Cc1ccc2oc(=O)c3cc(C(=O)N4CCN(c5ccccc5)CC4)sc3c2c1 returned SMN2 splice enh inactive and FLuc modulator inactive.
Screening CC12CCC(C(=O)Nc3nc4ccccc4s3)(OC1=O)C2(C)C (stereo unspecified) returned NPC1 promoter act inconclusive, ELG1 genotoxic inconclusive, Rab9 prom act inconclusive, SMN2 splice enh inconclusive and FLuc modulator 16.9µM.
Nc1ccccc1C(=O)N1CCc2ccccc21 was read as NPC1 promoter act inconclusive, ELG1 genotoxic inactive, Rab9 prom act inconclusive and FLuc modulator 19µM.
Screening O=C(N/N=C/c1ccc2c(c1)OCCO2)c1ccncc1 returned NPC1 promoter act inactive, ELG1 genotoxic inactive, Rab9 prom act inactive and FLuc modulator 9.5µM.
Cc1cc(N/N=C/c2ccccc2)nc(N2CCOCC2)n1 was read as NPC1 promoter act inactive, ELG1 genotoxic inactive, Rab9 prom act inactive and FLuc modulator 12µM.
For O=C(COc1ccc2ccccc2c1)NC1CC1 the results were NPC1 promoter act inactive, ELG1 genotoxic inactive, Rab9 prom act inconclusive, SMN2 splice enh inactive and FLuc modulator 17µM.
Cc1ccc(-c2cc(N)n(Cc3ccc(Cl)cc3)n2)cc1 was read as NPC1 promoter act inactive, ELG1 genotoxic inactive, Rab9 prom act inactive, SMN2 splice enh inactive and FLuc modulator inconclusive.
Screening FC(F)Oc1ccc(NC(=S)NC2CCSc3ccccc32)cc1 (stereo unspecified) returned NPC1 promoter act inactive, ELG1 genotoxic inactive, Rab9 prom act inactive and FLuc modulator inactive.
Screening CC(=O)c1cnc2cc(-c3ccccc3)nn2c1C returned NPC1 promoter act 2.5µM, ELG1 genotoxic 2.2µM, Rab9 prom act 1.4µM, SMN2 splice enh 16µM and FLuc modulator 2.4µM.
O=C(O)c1ccc(N=NNc2cccc([N+](=O)[O-])c2)cc1 was read as NPC1 promoter act 0.89µM, ELG1 genotoxic inconclusive, Rab9 prom act 0.63µM, SMN2 splice enh 11µM and FLuc modulator 2.4µM.
Screening Clc1ccc(/C=N/Nc2ncnc3nc[nH]c23)cc1 returned NPC1 promoter act inconclusive, ELG1 genotoxic 16.4µM, Rab9 prom act inconclusive and FLuc modulator 16.9µM.
Screening CCOC(=O)c1cnn(-c2ccc(OC)cc2)c1C1CCN(C(=O)OC(C)(C)C)CC1 returned SMN2 splice enh inactive and FLuc modulator inactive.
For Cc1ccc(/C=N/Nc2ncnc3nc[nH]c23)cc1 the results were NPC1 promoter act 2.82µM, ELG1 genotoxic inconclusive, Rab9 prom act 1.58µM and FLuc modulator 9.53µM.
COc1ccc2nc(-n3c(C)ccc3C)sc2c1 was read as NPC1 promoter act inactive, ELG1 genotoxic inactive, Rab9 prom act inactive, SMN2 splice enh inactive and FLuc modulator inactive[2.3 µM].
For COc1ccc(NC(=O)Cn2c(=O)n(-c3ccc(C)cc3)c(=O)c3c2c2cc(C)ccc2n3C)cc1 the results were FLuc modulator inactive.
For Cc1onc(-c2ccccc2Cl)c1C(=O)NC1C(=O)N2C1SC(C)(C)C2C(=O)O (stereo unspecified) the results were SMN2 splice enh inactive.
For O=C(Nc1cccc(C(=O)OCc2cc(=O)n3c4c(sc3n2)CCCC4)c1)c1ccccc1 the results were FLuc modulator 2.4µM.
For CC[n+]1c(/C=C/c2ccc(OC(C)=O)c(OC)c2)ccc2ccccc21 the results were NPC1 promoter act inactive, ELG1 genotoxic inconclusive, Rab9 prom act inactive and FLuc modulator 19µM.
Cc1ccc(-n2c(C)cc(/C=c3/sc4nc5ccccc5n4c3=O)c2C)cc1 was read as NPC1 promoter act inactive, ELG1 genotoxic inactive, Rab9 prom act inactive, SMN2 splice enh inactive and FLuc modulator 1.2µM.
For CCc1ccc(CN(Cc2ccco2)C(=O)COc2ccccc2Cl)cc1 the results were SMN2 splice enh inactive and FLuc modulator inactive.
COc1ccc(CC(=O)Nc2nccs2)cc1S(=O)(=O)N1CCOCC1 was read as ELG1 genotoxic inactive.
CCCN(CCC)C(=O)Cn1c(=O)n(CCCCCC(=O)NCc2ccc3c(c2)OCO3)c(=O)c2sccc21 was read as SMN2 splice enh inactive and FLuc modulator inactive.
`CCOC(=O)C1=C(C)NC(C)=C(C(=O)OCC)C1c1c(F)c(F)c(F)c(F)c1F` gave NPC1 promoter act inactive and Rab9 prom act inactive.
Screening O=C1CCCC(O)=C1N=Nc1ccc(C(=O)O)cc1 returned NPC1 promoter act inactive, ELG1 genotoxic inactive, Rab9 prom act inactive and FLuc modulator inactive.
